According to PubChem BioAssay AID1159580 (chemical genetic matrix, 2015):
About 2,000 (36%) of roughly 5,500 compounds were called active. About 18% were inconclusive and are not listed. Rule as the data show it: active = normalized growth mostly below about 0.91 (no sharp cut-off); inconclusive = no clear call, values can overlap the other calls; inactive = mostly above about 0.92. Some of the results follow.

Test: chemical genetic growth profiling, strain panel (AID 1159580);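 also: tested at 20 µM; growth read once vehicle control cultures reached saturation at 30 °C; 1 = growth at the plate median or of vehicle wells; lower values mean less growth of the strain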
Conditions: S. cerevisiae deletion strains, growth OD
[1] = locus YAR019C, strain CDC15, active compounds read low
[2] = locus YBL105C, strain PKC1, active compounds read low
[3] = locus YBR135W, strain CKS1, active compounds read low
[4] = locus YBR136W, strain MEC1, active compounds read low
[5] = locus YBR160W, strain CDC28, active compounds read low
[6] = locus YDL017W, strain CDC7, active compounds read low
[7] = locus YDL028C, strain MPS1, active compounds read low
[8] = locus YDL101C, strain DUN1, active compounds read low
[9] = locus YDL108W, strain KIN28, active compounds read low
[10] = locus YDL132W, strain cdc53, active compounds read low
[11] = locus YDL214C, strain PRR2, active compounds read low
[12] = locus YDR052C, strain DBF4, active compounds read low
[13] = locus YDR054C, strain cdc34, active compounds read low
[14] = locus YDR226W, strain ADK1, active compounds read low
[15] = locus YDR477W, strain SNF1, active compounds read low
[16] = locus YER123W, strain YCK3, active compounds read low
[17] = locus YER133W, strain GLC7, active compounds read low
[18] = locus YFL009W, strain cdc4, active compounds read low
[19] = locus YFL029C, strain CAK1, active compounds read low
[20] = locus YFR003C, strain YPI1, active compounds read low
[21] = locus YFR019W, strain FAB1, active compounds read low
[22] = locus YFR028C, strain CDC14, active compounds read low
[23] = locus YGR040W, strain KSS1, active compounds read low
[24] = locus YGR052W, strain FMP48, active compounds read low
[25] = locus YGR092W, strain DBF2, active compounds read low
[26] = locus YHR030C, strain SLT2, active compounds read low
[27] = locus YHR079C, strain IRE1, active compounds read low
[28] = locus YHR082C, strain KSP1, active compounds read low
[29] = locus YHR205W, strain SCH9, active compounds read low
[30] = locus YIL147C, strain SLN1, active compounds read low
[31] = locus YJL095W, strain BCK1, active compounds read low
[32] = locus YJL128C, strain PBS2, active compounds read low
[33] = locus YJL157C, strain FAR1, active compounds read low
[34] = locus YJR016C, strain ILV3, active compounds read low
[35] = locus YJR066W, strain TOR1 (second series), active compounds read low
[36] = locus YJR066W, strain TOR1, active compounds read low
[37] = locus YKL048C, strain ELM1, active compounds read low
[38] = locus YKL067W, strain YNK1, active compounds read low
[39] = locus YKL101W, strain HSL1, active compounds read low
[40] = locus YKL193C, strain SDS22, active compounds read low
[41] = locus YKL203C, strain TOR2, active compounds read low
[42] = locus YLR113W, strain HOG1, active compounds read low
[43] = locus YLR133W, strain CKI1, active compounds read low
[44] = locus YLR403W, strain SFP1, active compounds read low
[45] = locus YML070W, strain DAK1, active compounds read low
[46] = locus YMR001C, strain CDC5, active compounds read low
[47] = locus YMR205C, strain PFK2 (second series), active compounds read low
[48] = locus YMR277W, strain FCP1, active compounds read low
[49] = locus YNL006W, strain LST8, active compounds read low
[50] = locus YNL020C, strain ARK1, active compounds read low
[51] = locus YNL161W, strain CBK1, active compounds read low
[52] = locus YNL183C, strain NPR1, active compounds read low
[53] = locus YNL207W, strain RIO2, active compounds read low
[54] = locus YNL222W, strain SSU72, active compounds read low
[55] = locus YNL307C, strain MCK1 (second series), active compounds read low
[56] = locus YOL078W, strain AVO1, active compounds read low
[57] = locus YOL136C, strain PFK27, active compounds read low
[58] = locus YOR061W, strain CKA2, active compounds read low
[59] = locus YOR119C, strain RIO1, active compounds read low
[60] = locus YOR231W, strain MKK1, active compounds read low
[61] = locus YOR329C, strain SCD5, active compounds read low
[62] = locus YPL031C, strain PHO85, active compounds read low
[63] = locus YPL153C, strain RAD53, active compounds read low
[64] = locus YPL204W, strain HRR25, active compounds read low
[65] = locus YPL209C, strain IPL1, active compounds read low
[66] = locus YPL256C, strain CLN2, active compounds read low
[67] = locus YPR025C, strain CCL1, active compounds read low
[68] = locus YPR106W, strain ISR1, active compounds read low
[69] = locus YPR111W, strain DBF20, active compounds read low
[70] = strain NNK1, active compounds read low
[71] = strain TSCII, active compounds read low

Measured: normalized growth

Nc1nc(Cl)nc2c1ncn2[C@@H]1O[C@H](COP(=O)(O)OP(=O)(O)OP(=O)(O)O)[C@H](O)C1O (stereo partly specified)
inactive: locus YAL013W, strain DEP1, active compounds read low 0.999 | locus YAL040C, strain CLN3, active compounds read low 0.995 | locus YCL061C, strain MRC1 (second series), active compounds read low 1 | locus YDR363W, strain ESC2, active compounds read low 1.01 | locus YER002W, strain NOP16, active compounds read low 0.99 | locus YGR078C, strain PAC10, active compounds read low 1.01 | locus YJR075W, strain HOC1, active compounds read low 1 | locus YMR307W, strain GAS1, active compounds read low 0.997 | locus YNL128W, strain TEP1, active compounds read low 1.01 | locus YNL175C, strain NOP13, active compounds read low 0.995 | locus YNL197C, strain WHI3, active compounds read low 1.02 | locus YNL224C, strain SQS1, active compounds read low 0.987 | locus YOR083W, strain WHI5 (second series), active compounds read low 1.01

CCCc1c(C(=O)NNc2cccc(Cl)c2)cnn1-c1ccccc1
inactive: [1] 0.984 | [2] 0.974 | [3] 0.987 | [4] 0.982 | [5] 0.976 | [6] 0.974 | [7] 0.995 | [8] 0.978 | [9] 0.988 | [10] 0.993 | [11] 0.944 | [12] 0.983 | [13] 0.986 | [14] 0.98 | [15] 0.954 | [16] 0.917 | [17] 0.957 | [18] 0.986 | [19] 0.98 | [20] 0.987 | [21] 0.937 | [22] 0.981 | [23] 0.925 | [24] 1 | [25] 0.957 | [26] 0.963 | [27] 0.963 | [28] 1 | [29] 0.933 | [30] 0.992 | [31] 0.968 | [32] 0.917 | [33] 0.937 | [34] 0.986 | [35] 0.911 | [36] 1.02 | [37] 0.968 | [38] 0.947 | [39] 0.924 | [40] 0.988 | [41] 0.987 | [42] 0.864 | [43] 0.936 | [44] 0.917 | [45] 0.927 | [46] 0.979 | [47] 0.948 | [48] 0.987 | [49] 0.996 | [50] 0.927 | [51] 0.983 | [52] 0.98 | [53] 0.983 | [54] 0.976 | [55] 0.935 | [56] 0.985 | [57] 0.897 | [58] 0.963 | [59] 1.01 | [60] 0.898 | [61] 0.981 | [62] 0.963 | [63] 0.94 | [64] 0.924 | [65] 0.973 | [66] 0.892 | [67] 0.982 | [68] 0.959 | [69] 0.965 | [70] 0.971 | [71] 0.988

CCCc1c(C(=O)Sc2ccccn2)cnn1-c1ccc(Cl)cc1
active: [42] 0.804 | [66] 0.755
inactive: [1] 0.957 | [2] 0.962 | [3] 0.957 | [4] 0.964 | [5] 0.944 | [6] 0.963 | [7] 0.966 | [8] 0.964 | [9] 0.955 | [10] 0.95 | [11] 0.861 | [12] 0.962 | [13] 0.948 | [14] 0.959 | [15] 0.876 | [16] 0.847 | [17] 0.878 | [18] 0.957 | [19] 0.948 | [20] 0.955 | [21] 0.908 | [22] 0.955 | [23] 0.845 | [24] 0.919 | [25] 0.879 | [26] 0.933 | [27] 0.931 | [28] 0.907 | [29] 0.93 | [30] 0.967 | [31] 0.951 | [32] 0.932 | [33] 0.849 | [34] 0.955 | [35] 0.822 | [36] 0.87 | [37] 0.911 | [38] 0.885 | [39] 0.912 | [40] 0.961 | [41] 0.942 | [43] 0.912 | [44] 0.861 | [45] 0.869 | [46] 0.953 | [47] 0.932 | [48] 0.964 | [49] 0.98 | [50] 0.911 | [51] 0.955 | [52] 0.881 | [53] 0.955 | [54] 0.957 | [55] 0.912 | [56] 0.957 | [57] 0.878 | [58] 0.898 | [59] 0.947 | [60] 0.897 | [61] 0.957 | [62] 0.903 | [63] 0.899 | [64] 0.895 | [65] 0.952 | [67] 0.954 | [68] 0.95 | [69] 0.937 | [70] 0.961 | [71] 0.955

CCCc1c(C(=O)NC2Cc3ccccc3C2)cnn1-c1ccccc1
inactive: [1] 0.986 | [2] 0.99 | [3] 0.996 | [4] 0.99 | [5] 0.99 | [6] 0.999 | [7] 0.993 | [8] 0.993 | [9] 0.997 | [10] 0.99 | [11] 0.976 | [12] 0.998 | [13] 0.983 | [14] 0.991 | [15] 0.964 | [16] 0.979 | [17] 0.965 | [18] 0.986 | [19] 0.988 | [20] 0.995 | [21] 0.974 | [22] 0.986 | [23] 0.96 | [24] 1.05 | [25] 1.01 | [26] 0.97 | [27] 1 | [28] 1.04 | [29] 0.991 | [30] 0.994 | [31] 0.991 | [32] 0.979 | [33] 0.969 | [34] 0.98 | [35] 0.93 | [36] 0.986 | [37] 0.982 | [38] 0.991 | [39] 0.972 | [40] 0.988 | [41] 1.01 | [42] 0.951 | [43] 0.968 | [44] 0.956 | [45] 0.97 | [46] 0.987 | [47] 0.987 | [48] 0.989 | [49] 0.995 | [50] 0.984 | [51] 0.991 | [52] 0.998 | [53] 0.987 | [54] 0.992 | [55] 0.998 | [56] 0.985 | [57] 0.96 | [58] 0.977 | [59] 1.01 | [60] 0.934 | [61] 0.992 | [62] 0.98 | [63] 0.956 | [64] 0.963 | [65] 0.994 | [66] 0.921 | [67] 0.998 | [68] 0.98 | [69] 0.981 | [70] 0.986 | [71] 0.997
